The structures appear in SMILES notation. Inconclusive results are not listed. A number with no mark means an inactive call. The source made the active and inactive calls. The call rests on the fitted dose curve; in most records, active means well fitted curve in the direction sought with a large enough effect; inconclusive means small, poorly fitted or top-dose-only effect, or another doubt; inactive means no such curve, though single readings can be large; an effect the other way counts as inactive or inconclusive.

For assay [1], the target named is Rap guanine nucleotide exchange factor 3 (Homo sapiens) (UniProt O95398). Briefly: Confirmatory qHTS for agonist of cAMP-regulated guanine nucleotide exchange factor 3 (EPAC1) (AID 1645881).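 Further: EPAC1 catalysed release of BODIPY-GDP from Rap1B seen as fluorescence loss; 100% = effect of cAMP agonist control; nearly all actives have a fitted effect of over 75% in size.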 A general note: Quantitative high-throughput screening tests each substance at several concentrations.
Sequence of Rap guanine nucleotide exchange factor 3 (Homo sapiens) (O95398 whole entry, looked up): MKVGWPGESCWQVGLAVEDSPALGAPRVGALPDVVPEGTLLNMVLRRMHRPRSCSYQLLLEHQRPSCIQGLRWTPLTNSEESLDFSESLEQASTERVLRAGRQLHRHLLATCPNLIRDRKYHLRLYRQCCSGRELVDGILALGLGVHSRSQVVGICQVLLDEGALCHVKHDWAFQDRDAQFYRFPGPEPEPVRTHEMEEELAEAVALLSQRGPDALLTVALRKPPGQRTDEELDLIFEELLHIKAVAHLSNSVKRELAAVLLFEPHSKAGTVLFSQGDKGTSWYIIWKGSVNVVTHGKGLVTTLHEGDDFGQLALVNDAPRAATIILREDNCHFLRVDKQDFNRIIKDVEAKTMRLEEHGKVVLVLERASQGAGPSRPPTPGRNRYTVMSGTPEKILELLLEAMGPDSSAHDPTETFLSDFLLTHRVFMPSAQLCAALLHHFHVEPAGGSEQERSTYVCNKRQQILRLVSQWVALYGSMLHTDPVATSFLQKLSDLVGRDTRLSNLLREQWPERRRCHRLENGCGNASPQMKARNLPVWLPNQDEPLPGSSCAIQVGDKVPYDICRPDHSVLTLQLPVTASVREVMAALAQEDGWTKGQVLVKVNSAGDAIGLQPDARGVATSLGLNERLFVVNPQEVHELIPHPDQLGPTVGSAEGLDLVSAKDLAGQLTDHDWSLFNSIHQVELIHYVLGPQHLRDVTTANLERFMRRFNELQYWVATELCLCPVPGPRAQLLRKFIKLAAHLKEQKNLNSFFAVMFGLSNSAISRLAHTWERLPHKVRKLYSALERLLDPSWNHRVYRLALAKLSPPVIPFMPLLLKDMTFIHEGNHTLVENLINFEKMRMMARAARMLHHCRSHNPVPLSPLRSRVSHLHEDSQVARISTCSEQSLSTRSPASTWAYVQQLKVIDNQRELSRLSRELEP
Assay [2] addresses Rap guanine nucleotide exchange factor 4 (Homo sapiens) (UniProt Q8WZA2). As to the kind of experiment: Confirmatory qHTS for agonist of cAMP-regulated guanine nucleotide exchange factor 4 (EPAC2) (AID 1645884).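 Further: nucleotide exchange releases bodipy-GDP from Rap1 and this lowers its fluorescence; on the % scale 0 is the no-effect control and ±100 the full control effect; nearly all actives have a fitted effect of over 65% in size.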
Assay [3] shares this target. Briefly: Confirmatory qHTS for antagonist of cAMP-regulated guanine nucleotide exchange factor 4 (EPAC2) (AID 1645885). Further: nearly all actives have a fitted effect of over 25% in size. Further: potency means the concentration at half of the fitted maximal effect. On activity change, negative = inhibition: on the % scale 0 is the no-effect control and ±100 the full control effect.
The target of assay [4] is Rap guanine nucleotide exchange factor 3 (Homo sapiens) (UniProt O95398). Briefly: Counterscreen qHTS for antagonist of cAMP-regulated guanine nucleotide exchange factor 3 (EPAC1) (AID 1645888).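 Further: fluorescence loss as bound BODIPY-GDP is released from Rap1B; % of control where 0% means no effect.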 An outline of the steps:
(§1)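 Rap1B-BODIPY-GDP 250 nM + GDP 50 uM; cpds 7-pt, final 9.74 nM–152 uM (activator mode) or from 7.32 nM upwards (inhibitor mode); RT; FI 480/540 nm at 5 and 30 min, then ± cAMP, reread.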

Assay [5] shares this target. As to the kind of experiment: Counterscreen qHTS for agonist of cAMP-regulated guanine nucleotide exchange factor 3 (EPAC1) (AID 1645889). Further: nearly all actives have a fitted effect of over 40% in size. Further: potency means the concentration at half of the fitted maximal effect. On activation: % of control where 0% means no effect. Summed up: as §1

Sequence of Rap guanine nucleotide exchange factor 4 (Homo sapiens) (Q8WZA2 whole entry, looked up): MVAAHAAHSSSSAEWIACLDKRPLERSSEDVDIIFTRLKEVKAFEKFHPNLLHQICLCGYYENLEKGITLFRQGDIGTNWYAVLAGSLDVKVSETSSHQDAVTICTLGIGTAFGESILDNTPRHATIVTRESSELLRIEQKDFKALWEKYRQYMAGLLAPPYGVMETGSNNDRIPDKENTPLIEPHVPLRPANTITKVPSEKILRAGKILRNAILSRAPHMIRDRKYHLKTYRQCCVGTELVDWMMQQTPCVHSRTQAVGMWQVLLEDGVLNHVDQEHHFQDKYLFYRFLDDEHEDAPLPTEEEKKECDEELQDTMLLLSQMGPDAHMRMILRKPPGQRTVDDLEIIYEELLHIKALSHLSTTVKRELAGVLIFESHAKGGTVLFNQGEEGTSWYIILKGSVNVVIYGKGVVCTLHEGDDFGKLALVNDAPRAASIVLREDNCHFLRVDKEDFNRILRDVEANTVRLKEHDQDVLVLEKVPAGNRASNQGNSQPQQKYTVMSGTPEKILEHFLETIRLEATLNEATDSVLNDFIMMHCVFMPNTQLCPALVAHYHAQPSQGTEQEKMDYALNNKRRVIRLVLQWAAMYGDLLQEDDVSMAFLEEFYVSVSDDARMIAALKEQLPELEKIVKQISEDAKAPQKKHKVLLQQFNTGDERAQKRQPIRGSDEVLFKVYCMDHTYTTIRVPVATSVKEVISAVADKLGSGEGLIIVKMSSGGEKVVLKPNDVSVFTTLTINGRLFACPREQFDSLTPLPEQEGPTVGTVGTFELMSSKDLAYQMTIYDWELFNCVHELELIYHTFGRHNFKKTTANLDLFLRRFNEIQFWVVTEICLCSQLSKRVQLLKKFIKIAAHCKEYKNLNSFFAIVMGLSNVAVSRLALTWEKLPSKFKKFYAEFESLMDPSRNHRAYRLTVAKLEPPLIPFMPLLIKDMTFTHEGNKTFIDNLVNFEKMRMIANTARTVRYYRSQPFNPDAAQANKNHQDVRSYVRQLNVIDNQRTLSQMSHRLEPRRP

As to `COc1ccc(C2=NN(c3ccccc3)C(c3cn(CCC(=O)O)nc3-c3ccccc3)C2)cc1` (stereo not given), the Potency entry in assay [1], in assay [2], in assay [3], in assay [4] and in assay [5] was “inactive” in each case.
With `Brc1ccc(/C=N/Nc2nc3ccccc3o2)cc1`, the Potency result in assay [1], in assay [2], in assay [3], in assay [4] and in assay [5] was “inactive” throughout.
Regarding `CCOc1cc(/C=C/c2cc(C(=O)O)c3ccccc3n2)ccc1OC`, the Potency result in assay [1] and in assay [3] was “inactive” throughout. For the same molecule, the activation in assay [2] was -3.6% [at 17.1 µM, percent relative to cAMP agonist control]; in assay [5], 6.45% [at 30.8 µM]. Moreover, the activity change, negative = inhibition in assay [4] is 8.54% [at 30.8 µM].
As for `Cc1ccc2nc(-c3ccco3)c(Cc3cccc(Cl)c3)n2c1`, the Potency entry in assay [1] and in assay [3] was “inactive” in each case. The activation was 2.28% [at 17.1 µM, percent relative to cAMP agonist control] in assay [2] and 14.3% [at 30.8 µM] in assay [5]. For the same molecule, the activity change, negative = inhibition in assay [4] was -5.77% [at 30.8 µM].
`Cc1c(N=Cc2cc(Br)cc(Br)c2O)cccc1C(=O)O`: the Potency entry in assay [1] and in assay [3] was “inactive” in each case. The activation was -1.44% [at 17.1 µM, percent relative to cAMP agonist control] in assay [2] and 3.4% [at 30.8 µM] in assay [5]. In addition, the activity change, negative = inhibition in assay [4] is -0.566% [at 30.8 µM].
For the molecule `O=C(CCN1C(=O)S/C(=C\c2ccc(Cl)cc2)C1=O)Nc1ccc(C(=O)O)cc1`, the Potency entry in assay [1], in assay [2], in assay [3], in assay [4] and in assay [5] was “inactive” throughout.
Take `Cc1csc(NC(=O)CSCC(=O)O)c1-c1nc2ccccc2s1`: the Potency result in assay [1], in assay [2], in assay [3], in assay [4] and in assay [5] was “inactive” in each case.
`C=CCn1c(C)cc(C2=NNC(=Nc3ccc(C)cc3)SC2)c1C`: the Potency result in assay [1], in assay [2], in assay [3], in assay [4] and in assay [5] was “inactive” each time.
Regarding `N#Cc1c(SCC(=O)Nc2cccc(C(F)(F)F)c2)sc2c(O)cc(=O)[nH]c12`, the Potency result in assay [1] and in assay [3] was “inactive” each time. Further, the activation in assay [2] was 0% [at 17.1 µM, percent relative to cAMP agonist control]; in assay [5], 17.2% [at 30.8 µM]. In assay [4], the activity change, negative = inhibition is -10.8% [at 30.8 µM].
Turning to `O=c1[nH]n2c(=O)c3c([nH]c2c1N=Nc1cccc(Cl)c1)CCCC3`, the Potency entry in assay [1] and in assay [3] was “inactive” throughout. Besides, the activation was -16.2% [at 17.1 µM, percent relative to cAMP agonist control] in assay [2] and -2.93% [at 30.8 µM] in assay [5]. Further, in assay [4], the activity change, negative = inhibition is -25.4% [at 30.8 µM].
Consider `CC1(Cc2ccccc2Cl)C(=O)Nc2ccc(OC(F)(F)F)cc21` (stereo not given), for which the Potency result in assay [1] and in assay [3] was “inactive” each time. The activation in assay [2] is 0.883% [at 17.1 µM, percent relative to cAMP agonist control]; in assay [5], 5.61% [at 30.8 µM]. Besides, the activity change, negative = inhibition in assay [4] was -9.83% [at 30.8 µM].
Take `CC1=Nc2ccccc2N=C(NC(=O)/C=C/C(=O)O)C1c1ccccc1` (stereo not given): the Potency entry in assay [1], in assay [2], in assay [4] and in assay [5] was “inactive” throughout. In addition, the Potency in assay [3] is 0.0675 µM (active).
Consider `COc1ccc2oc(C(=O)Nc3ccc(N4CCOCC4)cc3)c(C)c2c1`, for which the Potency result in assay [1] and in assay [3] was “inactive” each time. In addition, the activation in assay [2] is -0.0841% [at 17.1 µM, percent relative to cAMP agonist control]; in assay [5], 8.1% [at 30.8 µM]. Further, in assay [4], the activity change, negative = inhibition was 7.62% [at 30.8 µM].
Turning to `CC1=NN(c2ccc(Br)cc2)C(=O)/C1=C/c1cccs1`, the Potency entry in assay [1] and in assay [3] was “inactive” in each case. In addition, in assay [2], the activation is 4.12% [at 17.1 µM, percent relative to cAMP agonist control]. Also, the activity change, negative = inhibition in assay [4] is 29.1% [at 30.8 µM]. Moreover, the Potency in assay [5] was 14.1 µM (active).
Turning to `COC(=O)c1cc(C#N)c(Oc2ccccc2OC)nc1C`, the Potency entry in assay [1], in assay [2], in assay [3], in assay [4] and in assay [5] was “inactive” each time.
`CC1CCC(NC(=O)Cn2c3c(c(-c4ccccc4Cl)cc2=O)CCC3)CC1` (stereo not given): the Potency entry in assay [1] and in assay [3] was “inactive” throughout. Also, the activation in assay [2] is 13.3% [at 17.1 µM, percent relative to cAMP agonist control]; in assay [5], 6.93% [at 30.8 µM]. In addition, in assay [4], the activity change, negative = inhibition is -11.4% [at 30.8 µM].
Consider `CCc1nnc(NS(=O)(=O)c2ccc(N/C=C\C(=O)c3ccc4ccccc4c3)cc2)s1`, for which the Potency result in assay [1] and in assay [3] was “inactive” throughout. Further, the activation was 1.49% [at 17.1 µM, percent relative to cAMP agonist control] in assay [2] and 3.82% [at 30.8 µM] in assay [5]. For the same molecule, in assay [4], the activity change, negative = inhibition was -10.2% [at 30.8 µM].
In the case of `Cc1ccc2oc(=O)n(CCOc3ccccc3C)c2c1`, the Potency entry in assay [1] and in assay [3] was “inactive” each time. For the same molecule, the activation was 11.2% [at 17.1 µM, percent relative to cAMP agonist control] in assay [2] and 15.6% [at 30.8 µM] in assay [5]. Moreover, the activity change, negative = inhibition in assay [4] was -6.86% [at 30.8 µM].
`Cc1ccc(C)c(S(=O)(=O)N2CCN(C(=O)CCNC(=O)c3ccc(Br)cc3)CC2)c1`: the Potency result in assay [1], in assay [2], in assay [3], in assay [4] and in assay [5] was “inactive” in each case.

These data come from PubChem BioAssay (NCATS).
